Measurements: publication PMC11062922 (Nature Chemical Biology, 2023)
Read-outs that look alike come from different tables or passages of the source.

What was measured:
Set-up in all cases: species or system human, MV4-11 + K-562 + COLO205 + SK-N-BE2 + OVCAR-8
[1] = system: CIT; conditions: read-out: apparent Kd, n = 1
[2] = system: CSK; conditions: read-out: apparent Kd, n = 1
[3] = system: EPHA1; conditions: read-out: apparent Kd, n = 1
[4] = system: EPHB3; conditions: read-out: apparent Kd, n = 1
[5] = system: FRK; conditions: read-out: apparent Kd, n = 1
[6] = system: FYN; conditions: read-out: apparent Kd; compound concentrations:100 nM and 1000 nM (sheet 'Samples'); n = 1
[7] = system: LYN; conditions: read-out: apparent Kd; compound concentrations:100 nM and 1000 nM (sheet 'Samples'); n = 1
[8] = system: MTOR; conditions: read-out: apparent Kd; compound concentrations:100 nM and 1000 nM (sheet 'Samples'); n = 1
[9] = system: AXL; conditions: read-out: apparent Kd; compound concentrations:100 nM and 1000 nM (sheet 'Samples'); n = 1
[10] = system: CDC42BPG; conditions: read-out: apparent Kd, n = 1
[11] = system: PKN2; conditions: read-out: apparent Kd; compound concentrations:100 nM and 1000 nM (sheet 'Samples'); n = 1
[12] = system: PRKG1; conditions: read-out: apparent Kd; compound concentrations:100 nM and 1000 nM (sheet 'Samples'); n = 1
[13] = system: ULK1; conditions: read-out: apparent Kd; compound concentrations:100 nM and 1000 nM (sheet 'Samples'); n = 1
[14] = system: PDGFRB; conditions: read-out: apparent Kd; compound concentrations: 100 nM and 1000 nM (sheet 'Samples'), CATDS: 3.4568718881872497E-2; n = 1
[15] = system: PIK3CG; conditions: read-out: apparent Kd; compound concentrations: 100 nM and 1000 nM (sheet 'Samples'), CATDS: 0.208226533332634; n = 1
[16] = system: TGFBR2; conditions: read-out: apparent Kd; compound concentrations:100 nM and 1000 nM (sheet 'Samples'); n = 1
[17] = compound concentrations:100 nM and 1000 nM (sheet 'Samples')

Cc1ccc2c(-c3ccncc3)c(-c3ccc(F)cc3)nn2c1.Cl [GW461484A]
potency estimated from few doses [1, 17]: 2.12 µM
potency estimated from few doses [2, 17]: 0.893 µM
potency estimated from few doses [3, 17]: 0.643 µM
potency estimated from few doses [4, 17]: 1.96 µM
potency estimated from few doses [5, 17]: 0.887 µM
potency estimated from few doses [6]: 1.17 µM
potency estimated from few doses [7]: 1.01 µM
potency estimated from few doses [8]: 0.571 µM

NCCNS(=O)(=O)c1ccc(-c2ccnc3[nH]ccc23)cc1 [GSK977617A]
potency estimated from few doses [9]: 1.33 µM
potency estimated from few doses [10, 17]: 0.442 µM
potency estimated from few doses [2, 17]: 0.757 µM
potency estimated from few doses [3, 17]: 0.723 µM
potency estimated from few doses [4, 17]: 1.78 µM
potency estimated from few doses [5, 17]: 0.832 µM
potency estimated from few doses [6]: 1.01 µM
potency estimated from few doses [7]: 0.936 µM
potency estimated from few doses [11]: 1.19 µM
potency estimated from few doses [12]: 0.621 µM
potency estimated from few doses [13]: 0.718 µM

Fc1ccc(-c2c(-c3ccncc3)[nH]c3cccnc23)cc1 [RO1153853-000]
potency estimated from few doses ([1]; compound concentrations: 100 nM and 1000 nM (sheet 'Samples'), CATDS: 4.9233992215081297E-2): 1.75 µM

CCn1c(-c2nonc2N)nc2c(C#CC(C)(C)O)nc(OCCN)cc21.CCn1c(-c2nonc2N)nc2c(C#CC(C)(C)O)nc(OCCN)cc21.Cl.Cl [GSK902056A]
potency estimated from few doses [1, 17]: 1.34 µM
potency estimated from few doses [11]: 0.581 µM
potency estimated from few doses [12]: 1.23 µM

CCn1c(-c2nonc2N)nc2c(-c3ccccc3)ncc(OCCCN)c21.CCn1c(-c2nonc2N)nc2c(-c3ccccc3)ncc(OCCCN)c21.O=C(O)C(F)(F)F.O=C(O)C(F)(F)F [GSK260205A]
potency estimated from few doses ([10]; compound concentrations: 100 nM and 1000 nM (sheet 'Samples'), CATDS: 6.3279699360334701E-2): 0.187 µM
potency estimated from few doses ([1]; compound concentrations: 100 nM and 1000 nM (sheet 'Samples'), CATDS: 2.8413357389646399E-2): 1.63 µM
potency estimated from few doses [14]: 0.808 µM

Cl.Nc1c(C(=O)c2cccc(C#CCN3CCCCC3)c2)cnn1-c1ccc(F)cc1 [RO1154461-001]
potency estimated from few doses ([2]; compound concentrations: 100 nM and 1000 nM (sheet 'Samples'), CATDS: 1.25977312115917E-2): 0.877 µM
potency estimated from few doses ([3]; compound concentrations: 100 nM and 1000 nM (sheet 'Samples'), CATDS: 1.62394808146854E-2): 0.463 µM
potency estimated from few doses ([4]; compound concentrations: 100 nM and 1000 nM (sheet 'Samples'), CATDS: 1.0883176780773701E-2): 1.39 µM
potency estimated from few doses ([5]; compound concentrations: 100 nM and 1000 nM (sheet 'Samples'), CATDS: 1.2851217136808301E-2): 0.829 µM

CC(C)N1CCC(n2cnc(-c3ccc(F)cc3)c2-c2ccnc(N)n2)CC1 [SB-223132]
potency estimated from few doses [1, 17]: 0.886 µM
potency estimated from few doses [2, 17]: 0.898 µM
potency estimated from few doses [4, 17]: 1.41 µM

CCn1c(-c2nonc2N)nc2c(C#CC(C)(C)O)nc(OCCNC)cc21.Cl [GSK949675A]
potency estimated from few doses [12]: 1.37 µM

O=C1NC(=O)/C(=C/c2ccc3ncccc3c2)S1 [RO4603632-000]
potency estimated from few doses [15]: 0.948 µM

Cl.NCc1ccc(-c2nc(-c3ccc(Cl)c(O)c3)c(-c3ccncc3)[nH]2)cc1 [SB-476429-A]
potency estimated from few doses [16]: 1.2 µM
